tim23-1 inh: inhibits growth of tim23-1 mutant yeast. AID 463212. hit rate 1.3% among 330,000. S. cerevisiae tim23-1 growth, BacTiter-Glo luminescence, 24 h. inhibition, % at 20 µM;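 active = growth inhibition of the mutant yeast at or above 50%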;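 note: temperature-sensitive mutant grown at 25 °C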
tim10-1 inh: growth inhibitors of tim10-1 mutant yeast; S. cerevisiae tim10-1 ts strain growth, BacTiter-Glo, 24 h; inhibition, % at 20 µM; hit rate 2.2% among 330,000;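 active = inhibition of at least 40%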;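 note: mutant grown at 25 °C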
NLRP3 yeast inh: NALP3 inhibition in yeast | Yeast reconstituted NLRP3/ASC/caspase-1, beta-gal luminescence, 24 h | inhibition, % at 10 µM | hit rate 0.39% among 330,000 | AID 2825;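 active = inhibition of 50% or more; inactive = inhibition below 50%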
TIM10 inh: TIM10 yeast growth inhibition. hit rate 1.4% among 330,000. AID 463195. inhibition, % at 10 µM. S. cerevisiae TIM10 strain growth, BacTiter-Glo luminescence, 24 h;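 active = inhibition of 40% or more at the single tested concentration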;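 note: wild-type TIM10 isogenic control strain grown at permissive 25 °C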
NALP1 inh: inhibitors of NALP1 inflammasome in yeast | S. cerevisiae NALP1/ASC/caspase-1 growth, X-gal OD620, 72 h | hit rate 0.61% among 280,000 | inhibition, % at 10 µM | AID 2071; in the data active = inhibition mostly above about 24%, no sharp cut-off; inactive = mostly below about 32%
tim10-1 conf: tim10-1 yeast growth inhibition, confirmed; inhibition, % at 20 µM; hit rate 56% among 7,400; S. cerevisiae tim10-1 ts strain growth, BacTiter-Glo, 24 h; shares compounds with tim10-1 inh;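 active = inhibition of yeast growth at or above a set limit in either of two repeat tests at 20 µM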;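 note: tim10-1 mutant grown at permissive 25 °C to find synthetic lethal compounds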
TIM10 conf: confirmation of TIM10 yeast growth inhibitors | hit rate 63% among 4,600 | inhibition, % at 10 µM | shares compounds with TIM10 inh | S. cerevisiae tim10 strain growth, BacTiter-Glo luminescence, 24 h;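 active = inhibition of yeast growth at or above a set limit in either of two replicates at 10 µM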; note: this counterscreen used the strain with wild-type TIM10
Hits are given with their value; – = inactive; · = not tested or not shown. Shown are actives, neighbours in structure and some others; about 4.1% of the full set was active somewhere.

SMILES	tim23-1 inh	tim10-1 inh	NLRP3 yeast inh	TIM10 inh	NALP1 inh	tim10-1 conf	TIM10 conf
Cc1ccc(CC(=O)O/N=C(\N)Cc2ccc([N+](=O)[O-])cc2)cc1	–	73.2	–	60.0	–	77.3	62.7
Oc1ccc(Br)cc1-c1cc(-c2ccccc2)n[nH]1	–	47	–	58	–	–	–
O=C(Nc1cccc(S(=O)(=O)N2CCCCC2)c1)Nc1ccc(Cl)cc1Cl	–	44.3	–	45.6	·	–	39.0
CC1=NN(c2ccccc2)C(=O)/C1=C/N(C)C	–	–	–	–	–	·	·
S=C(NCCCc1ccccc1)Nc1ccc(Cl)cc1	–	55	–	47	–	52	–
O=C(Nc1ccccc1)c1ccccc1N=Cc1ccccc1O	–	–	–	–	–	·	·
CCN(CC)/C(Sc1ccccc1)=C(/C(Cl)=C(Cl)Cl)[N+](=O)[O-]	–	46	–	42	–	33	35
O=C(/C=C/c1ccccc1Cl)c1cccnc1	–	–	–	–	–	·	·
COc1cccc(OCC(O)CN2CCN(c3ccccn3)CC2)c1 (stereo unspecified)	–	–	–	–	–	·	·
COc1ccc(CC(=O)Nc2ccc(-c3ccc4nnc(C)n4n3)cc2)cc1OC	–	–	–	–	–	·	·
CSc1ccccc1C(=O)NCCS(=O)(=O)N1CCN(c2ccc(F)cc2)CC1	–	–	–	–	·	·	·
Cc1cc(C)n(C2CC(=O)N(c3ccc(Cl)c(Cl)c3)C2=O)n1 (stereo unspecified)	–	–	–	–	–	·	·
O=S(=O)(c1ccccc1)N1CCC(O)(CSc2ccc(Cl)cc2)CC1	–	44	–	43	–	37	–
CC1(C)CC(=O)C2=C(C1)Nc1ccccc1N=C2	–	49	–	41	–	44	34
CCOc1ccc(NC(=S)N(Cc2ccc(N(C)C)cc2)Cc2ccco2)cc1	–	52	–	46	–	43	36
COc1ccc(/C(N)=N/OC(=O)c2ccc([N+](=O)[O-])c(C)c2)cc1OC	–	65	–	49	–	71	36
C=CCC(O)(CC=C)C(C)N (stereo unspecified)	–	–	–	–	–	·	·
O=C(Nc1ccc2c(c1)OCCO2)c1cnc2ccccn2c1=O	–	–	–	–	·	·	·
CCc1ccc(NC2=CC(=O)CC(c3ccco3)C2)cc1 (stereo unspecified)	–	42	–	41	–	–	–
Cn1cc(-c2nc3ccccc3[nH]2)c2ccccc21	–	41	–	71	–	–	–
O=C(NCCc1ccccc1)c1c(O)c2ccccc2[nH]c1=O	–	–	–	–	–	·	·
CCOC(=O)C1=C(C)Nc2[nH]c(=O)[nH]c(=O)c2C1c1cccs1 (stereo unspecified)	–	–	–	–	–	·	·
COC(=O)CNC(c1ccccc1)c1cc(Br)ccc1NC(=O)CCN1CCOCC1 (stereo unspecified)	–	51	–	51	·	42	57
C[C@H]1CN([C@@H](C)CO)C(=O)c2cccc(NC(=O)Nc3ccc(F)cc3)c2O[C@@H]1CN(C)Cc1ccc(C(=O)O)cc1	–	–	–	–	·	·	·
Cc1c(NC(=O)CS(=O)(=O)c2ccccc2)c(=O)n(-c2ccccc2)n1C	–	–	–	–	–	·	·
SMILES	tim23-1 inh	tim10-1 inh	NLRP3 yeast inh	TIM10 inh	NALP1 inh	tim10-1 conf	TIM10 conf
CCOC(=O)C1CCCN(C(=O)c2ccc(-c3ccc([N+](=O)[O-])cc3)o2)C1 (stereo unspecified)	–	58	–	46	·	66	58
CCCC(=O)Nc1ccc(NC(=S)NC(=O)c2cccs2)cc1	–	–	–	–	–	·	·
N/C(Cc1ccc([N+](=O)[O-])cc1)=N\OC(=O)C(c1ccccc1)c1ccccc1	–	71.9	–	50.4	–	72.8	62.8
COc1ccccc1NC(=S)NC(=O)CCc1ccccc1	–	–	–	–	–	·	·
O=C(CCCCl)NC(=S)Nc1cc(C(F)(F)F)ccc1N1CCOCC1	–	53	–	57	–	48	50
Cc1ccc(O)c(-c2cc(-c3cccc(F)c3)n[nH]2)c1	–	53	–	43	–	34	–
O=S(=O)(Nc1ccccc1)c1ccc(Oc2ncc(C(F)(F)F)cc2Cl)cc1	–	48.8	–	49.2	–	46.3	51.0

Screening results: PubChem BioAssay, Sanford-Burnham Center for Chemical Genomics
